High-throughput results: PubChem BioAssay, several laboratories
Autofluor counter = compound fluorescence in toxin protease inhibitor counterscreen; compound autofluorescence counterscreen, microsphere flow cytometry; stronger effect = higher value; fluorescence intensity (test concentration not listed); 360,000 tested, 3.1% active; AID 624483; in the data active = fluorescence intensity above about 16000; inconclusive = no clear call, values can overlap the other calls
BoNT-F LC inh = BoNT/F light chain protease inhibitors, primary screen, biochemical, flow cytometry, MLPCN library; Botulinum neurotoxin type F light chain protease (Clostridium botulinum); Multiplex microsphere protease cleavage assay; inhibition, % at 10 µM; 360,000 tested, 0.22% active; in the data active = inhibition above about 35%, passing the limit was not always enough; inconclusive = no clear call, values can overlap the other calls
BJeLR lethal = MLPCN primary cell-based screen for lethality selective to Ras in HRASV12 cells | BJeLR (HRASV12) viability, CellTiter-Glo ATP luminescence, 48 h | inhibition, % (concentration not given with the values) | 300,000 tested, 0.17% active; in the data active = inhibition above about 50%; inconclusive = no clear call, values can overlap the other calls
Anthrax LF inh2 = Bacillus anthracis LF protease inhibitors, primary screen, biochemical, multiplex microsphere, MLPCN library | multiplex microsphere protease cleavage assay | 360,000 tested, 0.12% active | inhibition, % at 10 µM
Target sequence (P15917 whole entry, looked up): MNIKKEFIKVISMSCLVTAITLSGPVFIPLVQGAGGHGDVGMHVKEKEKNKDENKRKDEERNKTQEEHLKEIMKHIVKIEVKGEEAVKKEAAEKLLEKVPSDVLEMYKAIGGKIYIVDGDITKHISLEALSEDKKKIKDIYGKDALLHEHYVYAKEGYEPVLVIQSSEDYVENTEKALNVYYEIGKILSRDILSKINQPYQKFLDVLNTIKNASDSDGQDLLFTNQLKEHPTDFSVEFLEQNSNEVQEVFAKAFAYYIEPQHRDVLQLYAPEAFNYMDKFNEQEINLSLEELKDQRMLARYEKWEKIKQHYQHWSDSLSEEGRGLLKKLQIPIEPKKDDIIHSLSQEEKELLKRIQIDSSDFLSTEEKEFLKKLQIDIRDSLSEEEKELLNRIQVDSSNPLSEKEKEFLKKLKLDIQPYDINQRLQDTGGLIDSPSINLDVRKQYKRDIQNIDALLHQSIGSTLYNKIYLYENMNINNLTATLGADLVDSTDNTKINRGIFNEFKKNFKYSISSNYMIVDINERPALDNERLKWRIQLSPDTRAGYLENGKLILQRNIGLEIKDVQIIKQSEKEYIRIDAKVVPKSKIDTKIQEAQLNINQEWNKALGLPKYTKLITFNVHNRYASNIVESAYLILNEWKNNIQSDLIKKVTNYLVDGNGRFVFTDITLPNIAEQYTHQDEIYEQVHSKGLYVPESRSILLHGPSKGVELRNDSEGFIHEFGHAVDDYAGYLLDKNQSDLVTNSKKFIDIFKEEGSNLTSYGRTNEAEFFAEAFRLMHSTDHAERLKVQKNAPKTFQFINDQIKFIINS
BoNT A protease = BoNT/A light chain protease inhibitors, primary screen, biochemical, flow cytometry, MLPCN library; Botulinum neurotoxin type A light chain protease (Clostridium botulinum A str. ATCC 3502); multiplex microsphere protease substrate cleavage; inhibition, % at 10 µM; 360,000 tested, 0.17% active
Hits are given with their value; – = inactive; ? = inconclusive; · = no result shown. Only some compounds are listed: those with a hit (about 3.5% of all), similar ones and a draw of the others. Rule as the data show it, unless noted: active = inhibition above about 30%; inconclusive = no clear call, values can overlap the other calls; inactive = below that.

SMILES	Autofluor counter	BoNT-F LC inh	BJeLR lethal	Anthrax LF inh2	BoNT A protease
COc1ccc(-c2nn3c(-c4cccc(C)c4)nnc3s2)cc1OC	16794	–	–	–	–
COc1ccc(C(=O)N(CCCO)C(C)C(=O)NC2CCCCC2)cc1OC (configuration not stated)	21753	–	–	–	?
CCc1ccc(CN(C(=O)c2cc3ccccc3oc2=O)C2CCS(=O)(=O)C2)cc1 (configuration not stated)	–	–	–	–	–
CCc1ccc(N(C(=O)Cc2cccs2)C(C(=O)NC2CCCCC2)c2cn(C)nc2C)cc1 (configuration not stated)	23253	–	–	–	?
CCc1ccc(NC(=O)NCc2ccc3c(c2)OCO3)cc1	–	–	–	–	–
Nc1ncnc2c1ncn2[C@@H]1O[C@H](C(=O)N2CCN(c3ccc(Cl)cn3)CC2)[C@@H](O)[C@H]1O	–	–	·	–	–
COc1ccc(N=c2oc3c(OC)cccc3cc2C(=O)NCc2ccco2)cc1OC	19539	–	·	–	?
Cc1sc2nc(SCC(=O)OC(C)C)n(C)c(=O)c2c1C	–	–	–	–	–
Cc1nc2ccccn2c1-c1ccnc(=S)[nH]1	–	?	–	–	?
COC(=O)c1ccccc1NC(=O)Cn1c(-c2nonc2N)nc2ccccc21	20173	–	–	–	–
O=C(Cn1nc(C(F)(F)F)c2c1CCCC2)N1CCOCC1	–	–	–	–	–
CN(CCc1ccccn1)Cc1ccc(Cl)cc1	20900	–	–	–	–
Cn1nccc1C(=O)NC1CCN(Cc2ccccc2)CC1	–	–	–	–	–
Cc1c(CCC(=O)O)c(=O)n2c([nH]c3ccccc32)c1C#N	20757	–	–	–	–
c1ccc2c(CSc3nnc(-c4ccncc4)o3)cccc2c1	23894	–	–	–	–
N#CCCN(C(=S)Nc1ccc(S(=O)(=O)N2CCOCC2)cc1)c1ccccc1F	–	–	·	–	–
CC(C)Oc1ccc(C(=O)NCCCNC(=O)c2ccccn2)cc1	–	–	–	–	–
CCN(CC)c1nc(C(N)=O)cc(-c2ccccc2)n1	–	–	–	–	–
Cc1cc2n(n1)SC(Nc1cc(Cl)ccc1Cl)N2 (configuration not stated)	20196	–	–	–	–
CC1CN(C(=O)C(c2ccccc2)c2ccccc2)CC(C)O1 (configuration not stated)	25891	–	–	–	–
C/C(=N\O)c1cc(Cl)cc(Cl)c1O	–	?	–	34	–
CC(=O)c1cccc(NC(=O)CSCc2ccccc2)c1	16402	–	–	–	–
CC1=C(C(=O)OC2CCCC2)C(c2ccc(C)o2)C2=C(CC(c3cccs3)CC2=O)N1 (configuration not stated)	22029	–	–	–	–
CCOC(=O)N1CCC(N2CCN(S(=O)(=O)c3ccc(Cl)cc3)CC2)CC1	19293	–	–	–	?
COc1cccc(C(NC(C)=O)c2nc(-c3cccc(O)c3)cs2)c1 (configuration not stated)	–	–	·	–	–
SMILES	Autofluor counter	BoNT-F LC inh	BJeLR lethal	Anthrax LF inh2	BoNT A protease
CC(C)[C@@H]1CC[C@@H](C)C[C@H]1O	–	–	·	–	–
COc1ccc(N2CCN(CCCNS(=O)(=O)c3c(C)noc3/C=C/N(C)C)CC2)cc1	·	·	–	·	·
CCC(C(=O)NCCCN(CC)Cc1ccccc1)n1nc(C)c2sc3ccccc3c2c1=O (configuration not stated)	–	–	–	–	–
CC(Oc1ccc(S(=O)(=O)N2CCCC2)cc1[N+](=O)[O-])C(=O)NC1(C#N)CCCCC1 (configuration not stated)	–	–	·	–	–
CCOC(=O)CCc1c(C)c(C#N)c2nc3ccccc3n2c1-n1ccnc1	–	–	–	–	–
CC(C)C(=O)Nc1ccccc1Cc1ccccc1	–	–	–	–	–
CC(=O)Nc1ccc(-c2ccnc3c2CC(C(=O)NCC2CCOCC2)O3)cc1 (configuration not stated)	–	–	·	–	–
CC[C@H]1OC(=O)C[C@@H](O)[C@H](C)[C@@H](O[C@@H]2O[C@H](C)C[C@H](N(C)C)[C@H]2O)[C@@H](CC=O)C[C@@H](C)C(=O)C=C[C@]2(C)O[C@H]2[C@@H]1C	·	·	–	·	·
COCCCN(C(C)=O)c1nc(-c2ccccc2)cs1	21845	–	–	–	?
CCCCOC(=O)CNc1n[nH]c(=S)[nH]c1=O	21415	–	–	–	?
O=C(O)CC(Cn1[nH]nnc1=S)c1ccccc1 (configuration not stated)	22296	–	–	–	?
CC(C)CCSc1nc(N2CCOCC2)c2c(c1C#N)CC(C)(C)OC2	19440	–	–	–	–
Cc1nc2ncnn2c(C)c1CCC(=O)NCCC1=CCCCC1	20756	–	–	–	–
COc1ccccc1NC(=O)CN1C(=O)C(C)Oc2ccccc21 (configuration not stated)	22685	–	–	–	–
Cc1onc(-c2ccccc2)c1C(=O)OCC(=O)Nc1ccc2c(c1)OCO2	19429	–	–	–	–
Cc1ccc(NC(=O)CSc2nc3ccccc3c(=O)n2CCCC(=O)N2CCCC2)cc1	22956	–	–	–	–
Cc1ccc(C)c(NC(=O)CCC(=O)NNC(=O)c2cccc([N+](=O)[O-])c2)c1	24147	–	–	–	?
OC(c1ccccc1)(c1nc(-c2cc(F)cc(F)c2)cs1)C(F)(F)F (configuration not stated)	–	–	·	–	–
C/C(=N\NC(=O)Cc1ccc(Cl)cc1)c1ccc(F)cc1	–	35	–	–	–
C/C(=N\NC(=O)C1=NNC(=O)C1C)c1cccs1 (configuration not stated)	–	–	–	–	–
COc1cccc(-c2nnc3sc(-c4ccccn4)nn23)c1	–	–	–	–	–
COc1cc(OC)cc(C(=O)NC2CCN(Cc3nnnn3Cc3cccs3)CC2)c1	25214	–	–	–	–
O=C(COc1ccccc1)N1CCNC1=O	21620	–	–	–	–
Cc1ccc(S(=O)(=O)N(C)CCCC(=O)NC(C)(C)CO)cc1	–	–	–	–	–
COCC(C)n1c(SCC(=O)N2CCc3ccccc3C2)nc2ccccc2c1=O (configuration not stated)	–	–	–	–	–
CC1(C)OC(=O)N(c2ccccn2)C1(C)O (configuration not stated)	–	–	–	–	–
CCOc1ccc(CCNC(=O)CCCN2C(=O)c3ccccc3C2=O)cc1OCC	21585	–	–	–	?
CC1CCCCC1NC(=O)C1CCN(S(=O)(=O)N2CCCCCC2)CC1 (configuration not stated)	18939	–	–	–	–
Cc1c(-c2ccccc2)nc(N)c(C#N)c1-c1ccco1	20557	–	·	–	–
Cc1ccc(S(=O)(=O)N2CCCCC2)c2nsnc12	–	–	–	–	–
